Screening data as filed in PubChem.
Compounds with a hit are over-represented: about 6.1% of the library has one in this group of screens.
TGFb inhibitor – blocks TGF-b signaling. HepG2 CAGA-GFP TGF-b/SMAD3 reporter, GFP fluorescence, 18 h; TGF-beta stimulated, 500 pg/mL final. Potency, µM (titrated, usually from 46.1 µM), hits mostly inhibitors. 410,000 tested, 1.2% active. AID 588855; further: nearly all actives have a fitted effect of over 65% in size
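GFP signal (ex488/em500-530) from TGF-beta-stimulated HEPG2 CAGA-GFP cells, 500 pg/mL final, 18 h at 37 degrees C in DMEM plus 1% FBS, normalized to unstimulated and DMSO-stimulated controls.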
Gal4-VP16 FLuc – inhibits Gal4-VP16 luciferase reporter, ROR gamma counter-screen | Drosophila S2 Gal4-VP16 UAS-luciferase, luminescence, 20 h | Potency, µM (series often up to 53.6 µM), actives largely listed as inhibitors | 310,000 tested, 3.5% active;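 further: Gal4-VP16 expression switched on by copper sulfate through the metallothionein promoter; nearly all actives have a fitted effect of over 50% in size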
ATXN2 expr inh – reduces ATXN2 reporter expression in HEK-293 cells; 360,000 tested, 0.72% active; HEK-293 ATXN2-luciferase reporter, luminescence, 24 h; AID 1745845; Potency, µM (top dose mostly 57 µM), most hits filed as inhibitors; further: nearly all actives have a fitted effect of over 55% in size
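ATXN2-luciferase reporter cells (luciferase flanked by upstream and downstream ATXN2 gene portions) were treated 24 h at 37 °C with compounds at up to 57 uM. SteadyGlo luminescence gave expression; GF-AFC fluorescence gave viability.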
RORg inh – ROR gamma (mouse) transcription inhibition; P51450; AID 2551; Drosophila S2 Gal4-RORgamma UAS-luciferase reporter, 20 h; Potency, µM (titrated, usually from 53.6 µM), usual class: inhibitors; 310,000 tested, 5.4% active; further: nearly all actives have a fitted effect of over 60% in size
Target sequence (P51450 whole entry, looked up, the tested form may be a part): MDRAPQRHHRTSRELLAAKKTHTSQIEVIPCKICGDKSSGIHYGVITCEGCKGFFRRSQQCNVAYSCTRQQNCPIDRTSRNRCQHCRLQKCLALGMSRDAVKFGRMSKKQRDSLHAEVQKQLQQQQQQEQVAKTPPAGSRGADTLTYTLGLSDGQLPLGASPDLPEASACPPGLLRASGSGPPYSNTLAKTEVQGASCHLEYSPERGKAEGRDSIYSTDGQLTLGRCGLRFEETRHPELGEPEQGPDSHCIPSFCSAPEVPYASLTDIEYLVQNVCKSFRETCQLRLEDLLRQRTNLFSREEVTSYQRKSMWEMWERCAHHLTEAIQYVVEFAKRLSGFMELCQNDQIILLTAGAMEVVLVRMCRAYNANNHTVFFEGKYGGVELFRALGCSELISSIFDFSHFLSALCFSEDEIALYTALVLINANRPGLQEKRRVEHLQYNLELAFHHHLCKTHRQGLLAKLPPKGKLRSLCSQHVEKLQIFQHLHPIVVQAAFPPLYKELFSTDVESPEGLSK
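Compounds are pin-transferred onto Drosophila Schneider cells expressing a copper-inducible Gal4–ROR gamma transactivation domain fusion. After 1 hr, copper sulfate is added to 700 uM final; luciferase is read 20 hr later.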
ATXN viability – reduces viability in counter-screen for ATXN expression inhibitors. S2 cells (HEK-293 line with an ATXN2-luciferase reporter) viability, CellTiter-Fluor protease fluorescence, 24 h. Potency, µM (series often up to 56.7 µM), usual class: cytotoxic. 400,000 tested, 0.49% active; further: nearly all actives have a fitted effect of over 40% in size
HepG2 tox – HepG2 cytotoxicity, counter-screen for TGF-b inhibitors; HepG2 CAGA-GFP viability, ATP luminescence, 18 h; Potency, µM (series often up to 46.1 µM), usual class: cytotoxic; 410,000 tested, 0.76% active; AID 588856
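HepG2 CAGA-GFP cells (1000/well, DMEM with 1% FBS) received compound, then TGF-beta at 500 pg/mL final, and were incubated 18 hours at 37 degrees C. Viability was read by CellTiter-Glo luminescence. Media-only wells were set as complete cell-killing and DMSO as no toxicity.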
Hits are given with their value; . = inactive; ? = inconclusive; / = no result given; ! = a repeat was not active; [ ] = remark or other dose. The call rests on the fitted dose curve; in most records, active means well fitted curve in the direction sought with a large enough effect; inconclusive means small, poorly fitted or top-dose-only effect, or another doubt; inactive means no such curve, though single readings can be large; an effect the other way counts as inactive or inconclusive.

SMILES	TGFb inhibitor	Gal4-VP16 FLuc	ATXN2 expr inh	RORg inh	ATXN viability	HepG2 tox
Cc1ccc(CN2C(=O)c3ccccc3Sc3ccc(C(=O)N4CCC5(CC4)OCCO5)cc32)cc1	?	/	/	/	/	.
CNC(=O)Oc1ccc(-c2cn3cc(C)ccc3n2)cc1	.	4µM	8.9µM	2µM	.	.
O=C1C(c2ccccc2)=C(N2CC2)c2ccccc21	.	.	.	.	?	.
COC1C(O)C(C)OC(OC2CCC3(C)C(CCC4C3C(O)CC3(C)C(C5=CC(=O)OC5)CCC43O)C2)C1O (centres undefined)	2µM	/	0.4µM	/	?	.
Cc1nnc2n1-c1sc(CCc3ccc(CC(C)C)cc3)cc1C(c1ccccc1Cl)=NC2C (centres undefined)	/	/	35µM	/	32µM	/
CCCCCn1c(NC(=O)c2ccco2)c(C(=O)OCC)c2nc3ccccc3nc21	20µM	.	?	.	.	16µM
CS(=O)(=O)c1ccc(C(=O)C2C(=O)CCCC2=O)c([N+](=O)[O-])c1	/	/	.	/	.	/
COc1cc2c(cc1OC)C1C(=O)c3c(cc4c(c3O)C=CC(C)(C)O4)OC1CO2 (centres undefined)	/	1µM	/	2.8µM	/	/
COc1ccccc1OP(=O)(Nc1ccc(Br)cc1)Oc1ccccc1OC	16µM	.	.	?	.	.
Cc1ccc(C(=O)N[C@@H](C)CN2C3=NC[C@H](Cc4ccccc4)N3C[C@H]2Cc2ccc(O)cc2)cc1Br	13µM	.	25µM	.	/	11µM
COc1cc2c(cc1O)CCNC2C (centres undefined)	/	.	/	.	/	/
CC(C)Cn1c(=O)oc2ccccc21	?	.	.	.	.	.
CNC(=O)Oc1cccc(-c2cn3cc(Cl)ccc3n2)c1	.	5µM	.	.	.	.
CCC1/C=C/C=CCC(C)C(O)[C@@](C)(O)C(=O)C(C)C(O)C(C)C(=O)C(C)C(O)C(C)C=CC(=O)O[C@H]2C(C)C(CC1)O[C@]1(CCC(C)C(CC(C)O)O1)C2C (some centres undefined)	/	50µM	/	0.0006µM	/	/
COCCCNC(=O)c1c(N)n(Cc2ccco2)c2nc3ccccc3nc12	?	.	.	?	/	.
Cc1ccccc1CCNCc1cc2cccc(C)c2[nH]c1=O	.	10µM	/	?	.	.
Cc1ccc2nc(-c3ccncc3)cc(C(=O)N3CCC4(CC3)OCCO4)c2c1	?	.	.	.	.	.
O=C1c2cccc3cccc(c23)C(=O)N1CCN1CCN(C(=S)Nc2ccccc2)CC1	.	?	.	14µM	.	.
NC(=Nc1ccccc1)NN=Cc1c[nH]c2ccccc12	?	/	.	/	?	.
COc1cc2[nH]c(=O)n(-c3ccc(C)cc3)c(=O)c2cc1OC	.	.	.	.	.	.
C[C@@H](NC(=O)[C@@H](N)Cc1ccc(O)cc1)C(=O)NCC(=O)N(C)[C@@H](Cc1ccccc1)C(=O)NCCO	/	.	/	.	/	/
Cc1ccc(-c2cc(C(F)F)n3ncc(C(=O)N4CCc5ccccc5C4)c3n2)cc1	11µM	.	/	.	.	.
CC1CCOC(=O)C=CC=CC(=O)OC2CC3OC4C5OC5(C)C(O)CC4(COC(=O)C1O)C2(C)C31CO1 (centres undefined)	0.28µM	/	0.27µM	/	0.27µM	.
CC(C)[C@]12O[C@H]1[C@@H]1O[C@]13[C@]1(O[C@H]1C[C@H]1C4=C(CC[C@@]13C)C(=O)OC4)[C@@H]2O	/	0.4µM	/	0.32µM	/	/
CC(N)C(=O)NC1C2C(=C(O)CC(O)C2O)C(=O)OC1(C)C(Cl)Cl (centres undefined)	?	/	1.5µM	/	?	.
SMILES	TGFb inhibitor	Gal4-VP16 FLuc	ATXN2 expr inh	RORg inh	ATXN viability	HepG2 tox
C=C1C(=O)O[C@H]2[C@H]1[C@H](OC(=O)CC(=O)O[C@@H]1C[C@@H](C)[C@@H]3C=CC(=O)[C@@]3(C)[C@H]3OC(=O)C(=C)[C@H]13)C[C@@H](C)[C@H]1C=CC(=O)[C@]12C	?	7.1µM	?	7.1µM	?	.
CCn1ccnc1CN1CCCC(C(=O)c2ccc(OC)cc2OC)C1 (centres undefined)	.	6.3µM	.	3.5µM	.	.
COc1ccc(CCNC(=O)c2ccc3c(c2)CCN3S(=O)(=O)c2ccc(C)cc2)cc1OC	.	/	.	/	?	.
COc1ccc(NC(=O)Cn2c(=O)oc3cc(S(=O)(=O)NCc4ccccc4)ccc32)c(OC)c1	.	/	/	/	/	.
O=[N+]([O-])c1cc(C(F)(F)F)c(Cl)c([N+](=O)[O-])c1Nc1ncc(C(F)(F)F)cc1Cl	1.8µM	/	/	/	/	2.5µM
O=C1C(=O)c2ccccc2-c2ccccc21	1.1µM	3.2µM	2.5µM	2µM	2.8µM	1.3µM
ClCCCCl	/	.	/	.	/	/
CC1(C)N(O)C2CCCCC2N1O (centres undefined)	.	?	.	16µM	.	.
C=C1C(=O)O[C@@H]2C[C@@H](C)[C@@H]3C=CC(=O)[C@@]3(C)[C@@H](OC(=O)CC(=O)O[C@H]3[C@@H]4C(=C)C(=O)O[C@@H]4C[C@@H](C)[C@@H]4C=CC(=O)[C@]43C)[C@H]12	0.25µM	0.63µM	0.32µM	1.1µM	/	0.56µM
ClCC(Cl)Cl	/	.	/	.	/	/
COc1ccccc1CNC(=O)Cn1c(=O)oc2cc(S(=O)(=O)N3CCC(C)CC3)ccc21	?	/	.	/	.	.
CC(C)CON=O	/	.	/	.	/	/
COc1ccc(OC)c(NP(=O)(Oc2ccc(Cl)cc2)Oc2ccc(Cl)cc2)c1	.	.	.	?	.	.
S=C(SSC(=S)N1CCCCC1)N1CCCCC1	/	/	.	/	10µM!	/
CCn1ccnc1CN1CCCC(C(=O)c2cc(F)ccc2OC)C1 (centres undefined)	.	16µM	.	2µM	.	.
CC(C)CCn1c(N)c(C(=O)NCc2cccs2)c2nc3ccccc3nc21	.	.	?	.	.	.
C[C@@H]1O[C@@H](O[C@H]2C[C@@H](O)[C@]3(CO)[C@@H]4C(CC[C@]3(O)C2)[C@@]2(O)CC[C@H](C3COC(=O)C3)[C@@]2(C)C[C@H]4O)[C@H](O)[C@H](O)[C@H]1O (some centres undefined)	?	/	1.6µM	/	?	.
Cc1ccc(C)c(NC(=O)Cn2c(=O)oc3cc(S(=O)(=O)NCc4ccccc4)ccc32)c1	?	/	.	/	.	.
c1ccc(-c2cc3c(nc2-c2ccccc2)CCNC3)cc1	/	.[10 µM]	/	.[10 µM]	/	/
